# Screens: PubChem, National Center for Advancing Translational Sciences (NCATS)
# Compounds with a hit are over-represented: about 7.5% of the library has one in this group of screens.
# Luc counter: Counterscreen for Luciferase (Kinase-Glo TM) Inhibition; Luciferin 4-monooxygenase (Photuris pensylvanica), Q27757; Kinase-Glo luciferase, ATP luminescence, 8 min; Potency, µM (highest dose often 38.3 µM), for the others: at the top dose activity change, negative = inhibition, actives largely listed as inhibitors; 200,000 compounds, 0.28% hits; note: % is set by controls: 0 for no effect and ±100 for the full control effect; nearly all actives have a fitted effect of over 60% in size
#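 Substrate mix (final 50 mM imidazole pH 7.2, 50 mM KCl, 7 mM MgCl2, 10 uM ATP, 0.01% Tween 20, 0.05% BSA) plus pin-tool compound, then Kinase-Glo detection mix; 8 min ambient, luminescence read.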
# NPC1 promoter act: qHTS Assay for NPC1 Promoter Activators; 320,000 compounds, 2.4% hits; AID 485313, 2010; Potency, µM (series often up to 9.22 µM), for the others: top-dose activation, hits mostly activators; Huh7 NPC1 promoter luciferase reporter, 24 h; note: % of control where 0% means no effect; nearly all actives have a fitted effect of over 60% in size
#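 Stable NPC1-promoter luciferase Huh7 line; cpd (DMSO) 24 h, 37 °C, 5% CO2; Amplite luciferase reagent 10 min RT; luminescence readout. qHTS format.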
# FLuc counter: qHTS profiling assay for firefly luciferase inhibitor/activator using purifed enzyme and Km concentrations of substrates (counterscreen for miR-21 project). Luciferin 4-monooxygenase (Photinus pyralis), P08659. purified FLuc, Km substrates, luminescence inhibition. Potency, µM (series often up to 57.5 µM), without a hit: at the top dose activity change, negative = inhibition, actives largely listed as inhibitors. 360,000 compounds, 6.9% hits. AID 588342, 2011;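 note: plate controls were vehicle for no effect and reference inhibitor for full effect; nearly all actives have a fitted effect of over 55% in size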
# Target sequence (P08659 whole entry, looked up): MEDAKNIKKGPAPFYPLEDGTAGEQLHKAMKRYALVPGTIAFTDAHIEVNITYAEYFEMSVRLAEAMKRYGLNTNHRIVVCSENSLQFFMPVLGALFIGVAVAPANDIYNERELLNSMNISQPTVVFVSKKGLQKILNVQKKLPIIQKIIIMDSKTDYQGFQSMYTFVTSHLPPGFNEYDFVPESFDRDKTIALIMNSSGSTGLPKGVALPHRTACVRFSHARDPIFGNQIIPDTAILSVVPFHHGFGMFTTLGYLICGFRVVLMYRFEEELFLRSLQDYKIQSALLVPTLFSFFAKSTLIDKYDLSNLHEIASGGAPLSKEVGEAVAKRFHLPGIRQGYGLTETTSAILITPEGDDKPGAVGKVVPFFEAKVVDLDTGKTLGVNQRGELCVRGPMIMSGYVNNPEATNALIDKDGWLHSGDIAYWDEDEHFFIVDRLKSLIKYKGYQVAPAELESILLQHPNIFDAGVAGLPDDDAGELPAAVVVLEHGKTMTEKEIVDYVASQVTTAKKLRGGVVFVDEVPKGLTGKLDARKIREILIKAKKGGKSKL
#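 Purified P. pyralis luciferase (10nM final) with 10uM D-luciferin and 10uM ATP (Km levels) in 50mM Tris acetate pH 7.5, 10mM Mg acetate, 0.01% Tween-20, 0.05% BSA; qHTS 6-point titration, ~60 µM downward; luminescence read.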
# ELG1 genotox: qHTS screen for small molecules that induce genotoxicity in human embryonic kidney (HEK293T) cells expressing luciferase-tagged ELG1. HEK293T ELG1-luciferase reporter, luminescence, 16 h. Potency, µM (highest dose often 46 µM), for the others: at the highest dose activity change, positive = activation, actives largely listed as activators. 330,000 compounds, 1.3% hits; note: % of control where 0% means no effect; nearly all actives have a fitted effect of over 60% in size
#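 HEK293T cells expressing luciferase-tagged ELG1 were treated with compound or DMSO for 16 hr at 37°C. Luciferase activity was then read after 30 min with ONE-Glo at room temperature; rising signal flags genetic stress.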
# Rab9 prom act: qHTS Assay for Rab9 Promoter Activators; Huh7 Rab9 promoter-luciferase reporter, luminescence, 24 h; Potency, µM (highest dose often 9.22 µM), inactives show at the top dose activation, negative = inhibition, hits mostly activators; 320,000 compounds, 2.8% hits; note: % of control where 0% means no effect; nearly all actives have a fitted effect of over 60% in size
#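 Huh7 reporter line, Rab9 promoter upstream of luciferase. Compound exposure 24 h at 37 °C in reduced-serum medium with 10% FBS. Read-out: luminescence.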
# SMN2 splice up: qHTS Assay for Enhancers of SMN2 Splice Variant Expression; HEK293 SMN2-luciferase splicing reporter, luminescence, 30-36 h; Potency, µM (top dose mostly 46.1 µM), inactives show top-dose activity change, positive = activation, hits mostly activators; AID 1458, 2008; 210,000 compounds, 2.8% hits; note: % of control where 0% means no effect; nearly all actives have a fitted effect of over 55% in size
#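 HEK293 cells carry an SMN2 […]–luciferase reporter in which exon 7 inclusion puts luciferase in frame. Cells were plated 10-12 h before compound addition, then incubated 30-36 h at 37C. ONE-Glo luminescence was read; sodium butyrate at 4.5 mM final served as control.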
# * marks the source's active call; other numbers are inactive results; ? = inconclusive; / = not tested or not shown; [ ] = another dose, or the depositor's remark. Calls come from the whole dose curve; as a rule, active = well fitted curve in the direction sought with a large enough effect; inconclusive = small, poorly fitted or top-dose-only effect, or another doubt; inactive = no such curve, though single readings can be large; an effect the other way counts as inactive or inconclusive. Potency is the fitted concentration of half-maximal effect.
SMILES,Luc counter,NPC1 promoter act,FLuc counter,ELG1 genotox,Rab9 prom act,SMN2 splice up
COc1ccc(-c2ccc(-c3nnn(CC(C)=O)n3)cc2)cc1,-1%,2.5µM*,?,7%,1.6µM*,?
CC(C)C(=O)Nc1cccc(-c2nc3ccccc3c(=O)o2)c1,1%,-1%,?,3%,1%,-3%
COc1ccc(NC(=O)C2C3C=CC4(O3)C2C(=O)N(CCN2CCCCC2C)C4C(=O)NC2CCCCC2)cc1 (centres undefined),/,1%,0%,1%,3%,/
CC(C)(C)c1ccc(C(=O)NCC(=O)OCC(=O)N2CCCC2)cc1,/,-1%,15µM*,0%,-3%,/
COc1cc2ccccc2cc1C(=O)Nc1cccnc1,1%,?,11µM*,8.2µM*,?,13µM*
Cc1noc(C)c1COc1ccc(C(=O)N2CCN(c3ccccc3O)CC2)cc1,/,1%,6%,-1%,-1%,/
COc1ccc(/C=C/C(=O)NC(=S)N2CCN(c3ccccn3)CC2)cc1,/,6%,13µM*,10%,0%,/
Oc1c(Br)cc(Br)cc1-c1nc2ccccc2s1,/,/,7.6µM*,/,/,-4%
Cc1c(Cl)cccc1NC(=O)C1CCCN(c2nnc(-n3c(C)ccc3C)s2)C1 (centres undefined),/,/,5%,/,/,-27%
N#C/C(=C\c1ccc(O)c(O)c1)C(=O)Nc1ccccc1,-4%,23%[46.1 µM],?,?,-21%[46.1 µM],22µM*
Cc1nn(CCCC(=O)NCc2ccc(F)cc2)c(=O)c2c1sc1ccccc12,/,/,-21%,/,/,/
CCCCCc1nnc(NC(=O)C2CCCO2)s1 (centres undefined),-2%,28%,?,13µM*,?,?
c1ccc2c(c1)CCCN2c1nc2ccccc2n2cnnc12,15%,1%,15µM*,10%,7%,3%
CCN(Cc1ccccc1)c1ccccc1,/,/,/,/,/,4%
O=C(c1cc(-c2ccc(O)cc2)on1)N1CCN(c2ccc(F)cc2)CC1,/,0%,?,-3%,-1%,/
Cc1cc(C(=O)N/N=C/c2ccc(O)c(O)c2O)c(C)n1-c1ccccc1,-7%,0%,11µM*,-5%,-3%,-38%
O=c1cc(-c2ccccc2)nc2nc(-c3ccccc3)[nH]n12,7%,?,11µM*,18µM*,?,18µM*
COc1ccc(OC)c(/C=C2/Sc3ccccc3C2=O)c1,-10%,1%,9.5µM*,15%,1%,/
CONC(=O)C1CCN(C(=O)OCc2ccccc2)CC1,3%,?,-16%,5%,?,7.9µM*
Cc1ccc(-c2c3c(nc4sc(C(N)=O)c(N)c24)CCC3)cc1,3%,-4%,17µM*,0%,?,5%
O=C(Nc1nc2ccc(F)cc2s1)c1cccs1,-28%,3.2µM*,2.4µM*,?,1.1µM*,3.2µM*
COc1ccccc1-c1noc2ncnc(Nc3ccc4c(c3)OCO4)c12,/,-1%,1%,-1%,-3%,/
O=C(O)c1ccc(N/C(=N\S(=O)(=O)c2ccc(Cl)cc2)c2ccccc2)cc1,/,-3%,-18%,2%,-1%,/
O=C(CSc1nnc2ccccn12)Nc1ccc2c(c1)OCCO2,/,?,?,?,2.5µM*,/
c1cncc(CNc2ccc3c(c2)OCO3)c1,15%,11%,-19%,9%,2%,-5%
CC(C)Oc1cccc(-c2cc(C(=O)NN3CCOCC3)c3ccccc3n2)c1,/,-1%,13µM*,-1%,-2%[1.84 µM],/
Cc1ccccc1OCC(=O)Nc1nnc(-c2ccco2)s1,/,-1%,-2%,2%,-2%,/
Cc1cc(C)c2nc(NC(=O)c3ccc(OCC4CCCO4)cc3)sc2c1 (centres undefined),1%,-18%,11µM*,-3%,-25%,-59%
